Pf Dd2 growth: inhibitors of Plasmodium falciparum Dd2 growth; actives 4.3% (n = 120,000); P. falciparum Dd2 growth, SYBR Green, 72 h; AID 1347417; Potency, µM (titrated, usually from 28.9 µM), usual class: inhibitors; active = well fitted inhibition curve with a large enough effect; also: nearly all actives have a fitted effect of over 65% in size
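Readout: SYBR Green fluorescence, 485 nm excitation, 535 nm emission, after ~16 h lysis at 37C. Before that, Dd2-infected red cells (2.5% hematocrit) grew 72 h with compound, 29 uM top final concentration.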
Each line names hits and unclear results; the compound was inactive in the other large screens. This is one part of a sample in which hits are shown more often than they occur.

O=C(C1CCOCC1)N1CCC(Oc2cccc(F)c2)C1 (configuration not stated)	none
O=C(CCn1cccn1)N1CCc2nn(Cc3ccccc3)c(=O)n2CC1	none
CCOc1ccc(CC(=O)NC2CCN(c3cc(-c4ccc(F)cc4)[nH]n3)C2)cc1OCC (configuration not stated)	none
CC(=O)N1CC(CO)C2(CCN(Cc3c[nH]c4ccccc34)CC2)C1 (configuration not stated)	none
CC(C)CN1C[C@@H](C(=O)O)C[C@@H](C(=O)Nc2ccc(F)cc2)C1	none
COCC(=O)NC1CCC12CCN(Cc1ccc(F)c(F)c1)CC2 (configuration not stated)	none
CC(Sc1nc(=O)cc(N)n1CCc1ccccc1)C(=O)Nc1ccccc1C#N (configuration not stated)	Pf Dd2 growth 11µM
CCCc1cc(C(=O)N2CC(=O)N(CC(C)C)CC(OCc3ccccc3F)C2)n(C)n1 (configuration not stated)	none
Cc1cnc(C(=O)N[C@@H]2CCC[C@@H]2C(=O)NCCCN2CCOCC2)cn1	none
CC(C)(C)C(=O)N1CCC2(CC1)CCN(Cc1cccs1)c1ccccc1O2	Pf Dd2 growth 10µM
CCC[C@@H]1CN(c2nc(SC)ncc2C(=O)OCC)C[C@H]1N(C)C	Pf Dd2 growth 12.6µM
CC1=C[C@@H](CN2C(=O)c3ccccc3C2=O)[C@H](C(C)C)C[C@H]1Cc1nc2ccccc2[nH]1	none
Cn1cccc1CN1CCCC(COc2ccccc2C(=O)N2CCCCC2)C1 (configuration not stated)	none
O=C(Cn1ncc2c3ccccc3n(Cc3ccccc3F)c2c1=O)NC1CCCCCC1	none
COCc1cccc(C(=O)NC2CC(c3nnc(CN(C)C)n3C)C2)n1 (configuration not stated)	none
CCOC(=O)c1nc(Nc2ccc(C(=O)OCC(C)C)cc2)c2ccccc2n1	Pf Dd2 growth 11µM
O=C1Nc2ccc(-c3ccc4c(c3)OCO4)cc2C(=O)N2CCN(C(=O)COc3ccccc3)C[C@H]12	none
CCOc1ccc(NC(=O)CSc2nc3c([nH]c4ccccc43)c(=O)n2-c2cc(C)cc(C)c2)cc1	none
COc1ccccc1C(=O)N1CCn2c(nnc2C2CCCNC2)C1 (configuration not stated)	none
Cn1ccc(C(=O)NCc2nnc3n2C(C(=O)NCc2ccc(F)cc2)CC3)n1 (configuration not stated)	none
CCOc1ccc(-c2cc3c(=O)n(CCNC(=O)c4ccc(Cl)cc4)ccn3n2)cc1	none
COc1cc(OC)cc(C(=O)NCC2CCCN(C/C=C/c3ccccc3OC)C2)c1 (configuration not stated)	Pf Dd2 growth 8.9µM
O=C(O)c1ccc([S+](=O)([O-])N2CC(COc3ccccc3)C3(CN(c4ccccc4)C3)C2)cc1 (configuration not stated)	none
Fc1ccc(-c2cnc3n2C[C@H](CN(Cc2ccccc2)Cc2ccccc2)OC3)cc1	Pf Dd2 growth 6.3µM
N#Cc1ccc2nc([C@H]3CCN(Cc4ccccc4)C3)[nH]c2c1	none
CC(C)CCNc1nc(Nc2ccccc2)c2cnn(C)c2n1	Pf Dd2 growth 10µM
CCCNC(=O)N1CCC(Cn2c(C)cnc2C2CCOCC2)CC1	none
CCc1ccc(C(=O)N2CCC(Oc3ccc(C(N)=O)cn3)CC2)cc1	none
COc1ccccc1NC(=O)N1CC(C(=O)NCC2CC2)CC(c2ccccc2)C1 (configuration not stated)	none
Brc1ccc(CN2CCC(c3nc4ncccc4[nH]3)C2)cc1 (configuration not stated)	none
COc1ccc(CN2CCCc3nc(C)nc(-c4ccc(O)cc4)c3C2)cc1	none
CCOc1ccc(-c2cc3nc(C4CCN(C(=O)OC(C)(C)C)CC4)c(C(=O)Nc4c(C)cccc4C)cn3n2)cc1	Pf Dd2 growth 2.51µM
C1CC(COCCc2noc(C3CNC3)n2)CCO1	Pf Dd2 growth 11µM
CC(C)n1cnnc1CNC(=O)[C@H]1CNC[C@H](C(=O)N2CCOCC2)C1	none
CC1=C[C@@H](CNC(=O)CCC(=O)O)[C@H](C(C)C)C[C@H]1CC(=O)NCc1ccccn1	none
Cc1ccc(-c2nc(C3CC(=O)N(C4CCCCC4)C3)no2)cc1C (configuration not stated)	none
O=C(c1ccsc1)N1CCC2(CC1)CC(N(Cc1ccccc1)C1CC1)CCO2 (configuration not stated)	none
CCc1ocnc1C(=O)N1CCC2(CC1)CC(c1ccccc1)CN(C)C2 (configuration not stated)	none
O=C(OCc1ccccc1)N1CCC2(CC1)C(=O)NN=C2c1ccccn1	none
CCN(Cc1ccccc1)C(=O)c1c(C)oc2ccn(Cc3ccccc3F)c(=O)c12	none
COC(=O)c1cccc(C(=O)NC2CCCN(CCCc3ccccc3)C2)c1 (configuration not stated)	Pf Dd2 growth 8.91µM
COc1ccc(N2CCN(C3CCCN(CC4CC4)C3)CC2)cc1 (configuration not stated)	none
O=C(CCn1ccn2nc3c(c2c1=O)CCCC3)Nc1ccc(F)c(F)c1	none
O=C(c1ccc(Br)o1)N1CCc2nn(CC3CC3)c(=O)n2CC1	none
CC(C)CN1CCOC[C@H](Oc2ccc(C(F)(F)F)cc2)C1	none
CCOC(=O)c1c(NC(=O)c2ccc(F)cc2)sc2c1CCC(CC)C2 (configuration not stated)	none
Fc1cccc(-c2noc(-c3nc(-c4ccncc4)no3)n2)c1	none
CCC1=Nc2cc(C(=O)NC3CCCC3)ccc2Sc2ccc(Cl)cc21	Pf Dd2 growth 4.47µM
CC(C)NC(=O)N[C@H]1CCN2C(=O)c3cc(/C=C/c4ccccc4)ccc3NC(=O)[C@H]12	none
CC(C(=O)NCc1cc(F)ccc1F)C1CCOCC1 (configuration not stated)	none
O=C(C[C@@H]1C[C@H]2O[C@H](CNCc3ccncc3F)[C@@H](O)[C@H]2O1)N1CCOCC1	none
Cc1oc2c(c1C(=O)N1CCCC1)CN(Cc1cccc(F)c1)CC2	none
CNC(=O)[C@@H]1CN(S(=O)(=O)c2cnc[nH]2)C[C@H]1c1n[nH]c(C)n1	none
CN(C)c1ccc(-c2nnc([C@H]3CCN(Cc4ccco4)C3)o2)cc1	Pf Dd2 growth 7.94µM
CC(C)Oc1ccc(CN2CCc3n[nH]c(=O)n3CC2)cc1	none
Cc1nncn1CCN1CCCC(CCC(=O)N(C)C2CCN(C)CC2)C1 (configuration not stated)	none
COc1ccc(OC)c(CNC(=O)CC2CCCCN(C)C2=O)c1 (configuration not stated)	none
COc1ccccc1CCC(=O)N1[C@@H]2CC[C@H]1CC(NC(=O)c1ccncc1)C2 (some centres not stated)	none
COc1ccc(-c2cc3c(nc2OC)nc(CC2CC2)n3C)cc1	none
Cc1noc2c(-c3cccnc3NC3CCN(C)CC3)cc(-c3ccc(Cl)cc3)nc12	none
Cc1oc2c(c1C(=O)NCCN(C)C)CN(C(=O)c1ccncc1)CC2	none
Cc1cccc(CC(=O)N2C[C@@H](F)C[C@H]2C(=O)N2CCCCC2)c1	none
Nc1nc2c(c(=O)[nH]1)CCN(C(=O)CC(c1ccccc1)c1ccco1)C2 (configuration not stated)	none
O=C1CCCN1CCCN1C(=O)[C@@H]2C[C@@H](O)CN2C2(CN(Cc3ccccc3)C2)C1=O	none
COc1ccc2[nH]c(C(=O)NCC(=O)N3CCCCCCNC(=O)CC3c3ccccc3)cc2c1 (configuration not stated)	Pf Dd2 growth 5µM
COc1ccc2[nH]c3c(c2c1)CCNC31CCN(C(=O)C(C)C)CC1	none
Cc1ccccc1NC(=O)Cn1c(C)cc2nc3n(c(=O)c21)CCCCC3	none
COc1ccc(-c2nnc(C[C@@H]3C[C@@H](C(C)C)[C@H](CNCc4ccncc4)C=C3C)o2)cc1	Pf Dd2 growth 3.98µM
C=CCC1(C(=O)O)CCCN(Cc2cnc(NCc3ccccc3)nc2)C1 (configuration not stated)	none
O=C(Cn1nnnc1CN1CCOCC1)N1CCCC1c1ccc(F)cc1 (configuration not stated)	none
COc1ccc(C(=O)N[C@@H]2CCC[C@@H]2C(=O)NCCCN2CCCc3ccccc32)cc1	Pf Dd2 growth 11.2µM
CC1(C(=O)NCCc2ccccc2)CCCCC(=O)N1 (configuration not stated)	none
